Experiment in all cases: PBM; 200 nM protein, PBS
Common to all, as to settings: dsDNA, one strand shown

Assay [1] has as its target HOXC9 (Homo sapiens, UniProt P31274 178-260, K195R).
Assay [2] concerns the target HOXC9 (Homo sapiens, UniProt P31274 178-260).
Assay [3] has as its target HOXC9 (Homo sapiens, UniProt P31274 178-260, R193K).
Assay [4] deals with HOXC9 (Homo sapiens, UniProt P31274 178-260, R222W).
In assay [5] the target is PROP1 (Homo sapiens, UniProt O75360 56-141).
In assay [6] the target is PROP1 (Homo sapiens, UniProt O75360 56-141, R99H).
Sequence of PROP1 (Homo sapiens, UniProt O75360 56-141, R99H) (O75360 56-141 R99H): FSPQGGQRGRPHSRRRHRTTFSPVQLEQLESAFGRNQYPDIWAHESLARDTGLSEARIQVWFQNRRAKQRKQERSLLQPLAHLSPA
In assay [7] the target is PROP1 (Homo sapiens, UniProt O75360 56-141, F88S).
Sequence of PROP1 (Homo sapiens, UniProt O75360 56-141, F88S) (O75360 56-141 F88S): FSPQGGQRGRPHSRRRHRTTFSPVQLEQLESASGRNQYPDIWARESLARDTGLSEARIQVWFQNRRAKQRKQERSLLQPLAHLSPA
Assay [8] deals with T1, VENTX (Homo sapiens, UniProt O95231 78-163).
T1 sequence: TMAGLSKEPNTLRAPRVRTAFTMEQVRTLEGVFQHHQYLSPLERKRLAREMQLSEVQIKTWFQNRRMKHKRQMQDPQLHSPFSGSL

The target in assay [9] is ALX4 (Homo sapiens, UniProt Q9H161 200-286).
Sequence of ALX4 (Q9H161 200-286): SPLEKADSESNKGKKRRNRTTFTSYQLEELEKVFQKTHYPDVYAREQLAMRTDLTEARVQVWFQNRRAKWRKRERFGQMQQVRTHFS
The target of assay [10] is HOXA7 (Homo sapiens, UniProt P31268 116-202).
Sequence of HOXA7 (Homo sapiens, UniProt P31268 116-202) (P31268 116-202): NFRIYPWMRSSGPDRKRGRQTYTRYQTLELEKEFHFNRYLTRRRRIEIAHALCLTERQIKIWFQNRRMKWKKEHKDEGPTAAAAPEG
Assay [11] addresses HOXC10 (Homo sapiens, UniProt Q9NYD6 254-340).
Assay [12] addresses HOXB6 (Homo sapiens, UniProt P17509 132-218, K202E).
The target of assay [13] is HOXC10 (Homo sapiens, UniProt Q9NYD6 254-340, K271E).
Sequence of HOXC10 (Homo sapiens, UniProt Q9NYD6 254-340, K271E) (Q9NYD6 254-340 K271E): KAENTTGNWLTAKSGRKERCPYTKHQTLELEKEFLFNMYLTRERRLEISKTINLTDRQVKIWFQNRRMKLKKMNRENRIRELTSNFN
Assay [14] addresses HOXA7 (Homo sapiens, UniProt P31268 116-202, W177C).
Assay [15] has as its target HOXB6 (Homo sapiens, UniProt P17509 132-218).
Assay [16] deals with T2, VENTX (Homo sapiens, UniProt O95231 78-163, Y115F).
T2 sequence: T1 sequence with Y38F

Where a chain is given by its changes, count along the chain named.

Sequence of HOXC9 (Homo sapiens, UniProt P31274 178-260) (P31274 178-260): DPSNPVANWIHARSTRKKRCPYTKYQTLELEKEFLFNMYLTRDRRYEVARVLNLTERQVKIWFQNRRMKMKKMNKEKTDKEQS
Sequence of HOXC9 (Homo sapiens, UniProt P31274 178-260, R222W) (P31274 178-260 R222W): as the sequence (P31274 178-260) above, with R45W counted along it
Sequence of HOXC9 (Homo sapiens, UniProt P31274 178-260, K195R) (P31274 178-260 K195R): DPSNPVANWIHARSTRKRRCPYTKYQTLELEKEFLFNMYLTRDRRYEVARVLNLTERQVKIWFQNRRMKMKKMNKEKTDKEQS
Sequence of HOXC9 (Homo sapiens, UniProt P31274 178-260, R193K) (P31274 178-260 R193K): as the sequence (P31274 178-260) above, with R16K counted along it
Sequence of HOXC10 (Homo sapiens, UniProt Q9NYD6 254-340) (Q9NYD6 254-340): as the sequence (Q9NYD6 254-340 K271E) above, with E18K counted along it
Sequence of HOXA7 (Homo sapiens, UniProt P31268 116-202, W177C) (P31268 116-202 W177C): as the sequence (P31268 116-202) above, with W62C counted along it
Sequence of HOXB6 (Homo sapiens, UniProt P17509 132-218, K202E) (P17509 132-218 K202E): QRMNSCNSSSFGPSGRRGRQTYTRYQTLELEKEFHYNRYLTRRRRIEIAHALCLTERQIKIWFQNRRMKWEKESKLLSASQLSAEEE
Sequence of HOXB6 (Homo sapiens, UniProt P17509 132-218) (P17509 132-218): as the sequence (P17509 132-218 K202E) above, with E71K counted along it
Sequence of PROP1 (Homo sapiens, UniProt O75360 56-141) (O75360 56-141): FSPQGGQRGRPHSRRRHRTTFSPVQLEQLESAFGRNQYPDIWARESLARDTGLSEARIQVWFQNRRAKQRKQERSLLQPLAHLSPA

For AGTATAAC, the binding signal is 11 upbm affinity estimate (log intensity, higher = more binding, comparable within an allelic series) in [1]; 11 upbm affinity estimate (log intensity, higher = more binding, comparable within an allelic series) in [2]; 11 upbm affinity estimate (log intensity, higher = more binding, comparable within an allelic series) in [3].
In the case of GAGAGCTC, the binding signal in assay [1] is 9.48 upbm affinity estimate (log intensity, higher = more binding, comparable within an allelic series); in assay [2], 9.56 upbm affinity estimate (log intensity, higher = more binding, comparable within an allelic series); in [3], 9.3 upbm affinity estimate (log intensity, higher = more binding, comparable within an allelic series); in [4], 9.65 upbm affinity estimate (log intensity, higher = more binding, comparable within an allelic series).
For CCTCTGGA, the binding signal in [1] was 9.66 upbm affinity estimate (log intensity, higher = more binding, comparable within an allelic series); in assay [2] it was 9.58 upbm affinity estimate (log intensity, higher = more binding, comparable within an allelic series); in [3] it was 9.64 upbm affinity estimate (log intensity, higher = more binding, comparable within an allelic series); in assay [4], 9.74 upbm affinity estimate (log intensity, higher = more binding, comparable within an allelic series).
With CGCATTTA, the binding signal was 11.1 upbm affinity estimate (log intensity, higher = more binding, comparable within an allelic series) in [1]; 11.2 upbm affinity estimate (log intensity, higher = more binding, comparable within an allelic series) in assay [2]; 11.2 upbm affinity estimate (log intensity, higher = more binding, comparable within an allelic series) in [3].
Consider AGCCCGGC, for which the binding signal in assay [1] is 9.63 upbm affinity estimate (log intensity, higher = more binding, comparable within an allelic series); in assay [2] it was 9.75 upbm affinity estimate (log intensity, higher = more binding, comparable within an allelic series); in assay [3] it was 9.64 upbm affinity estimate (log intensity, higher = more binding, comparable within an allelic series); in [4], 9.67 upbm affinity estimate (log intensity, higher = more binding, comparable within an allelic series).
For the sequence ATTATCGG, the binding signal in [1] was 11.3 upbm affinity estimate (log intensity, higher = more binding, comparable within an allelic series); in assay [2], 11.5 upbm affinity estimate (log intensity, higher = more binding, comparable within an allelic series); in assay [3], 11.4 upbm affinity estimate (log intensity, higher = more binding, comparable within an allelic series).
With CACTAATA, the binding signal is 11.3 upbm affinity estimate (log intensity, higher = more binding, comparable within an allelic series) in [1]; 11.4 upbm affinity estimate (log intensity, higher = more binding, comparable within an allelic series) in assay [2]; 11.4 upbm affinity estimate (log intensity, higher = more binding, comparable within an allelic series) in assay [3].
CATTTAGA: the binding signal is 11.1 upbm affinity estimate (log intensity, higher = more binding, comparable within an allelic series) in assay [1]; 11.1 upbm affinity estimate (log intensity, higher = more binding, comparable within an allelic series) in assay [2]; 11.3 upbm affinity estimate (log intensity, higher = more binding, comparable within an allelic series) in assay [3].
With CCTAGACG, the binding signal was 9.79 upbm affinity estimate (log intensity, higher = more binding, comparable within an allelic series) in [1]; 9.86 upbm affinity estimate (log intensity, higher = more binding, comparable within an allelic series) in assay [2]; 9.81 upbm affinity estimate (log intensity, higher = more binding, comparable within an allelic series) in [3]; 9.82 upbm affinity estimate (log intensity, higher = more binding, comparable within an allelic series) in assay [4].
Take GGGGGGCA: the binding signal in [1] is 9.42 upbm affinity estimate (log intensity, higher = more binding, comparable within an allelic series); in assay [2], 9.53 upbm affinity estimate (log intensity, higher = more binding, comparable within an allelic series); in assay [3] it was 9.49 upbm affinity estimate (log intensity, higher = more binding, comparable within an allelic series); in assay [4], 9.28 upbm affinity estimate (log intensity, higher = more binding, comparable within an allelic series).
On to ATTGTATG, for which the binding signal in assay [1] was 11.1 upbm affinity estimate (log intensity, higher = more binding, comparable within an allelic series); in [2], 11 upbm affinity estimate (log intensity, higher = more binding, comparable within an allelic series); in [3], 11.1 upbm affinity estimate (log intensity, higher = more binding, comparable within an allelic series).
Consider ACTTTACG, for which the binding signal in [1] was 11.5 upbm affinity estimate (log intensity, higher = more binding, comparable within an allelic series); in [2] it was 11.7 upbm affinity estimate (log intensity, higher = more binding, comparable within an allelic series); in assay [3], 11.5 upbm affinity estimate (log intensity, higher = more binding, comparable within an allelic series).
As for CGGTGCCA, the binding signal in assay [1] is 9.43 upbm affinity estimate (log intensity, higher = more binding, comparable within an allelic series); in assay [2] it was 9.52 upbm affinity estimate (log intensity, higher = more binding, comparable within an allelic series); in assay [3], 9.49 upbm affinity estimate (log intensity, higher = more binding, comparable within an allelic series); in [5], 6.41 upbm affinity estimate (log intensity, higher = more binding, comparable within an allelic series); in assay [6], 6.46 upbm affinity estimate (log intensity, higher = more binding, comparable within an allelic series); in assay [4], 9.58 upbm affinity estimate (log intensity, higher = more binding, comparable within an allelic series). Besides, in assay [7], the binding signal was 6.5 upbm affinity estimate (log intensity, higher = more binding, comparable within an allelic series).
With CCGGAAGG, the binding signal in assay [1] is 9.63 upbm affinity estimate (log intensity, higher = more binding, comparable within an allelic series); in [2], 9.81 upbm affinity estimate (log intensity, higher = more binding, comparable within an allelic series); in assay [3], 9.73 upbm affinity estimate (log intensity, higher = more binding, comparable within an allelic series); in assay [4] it was 9.78 upbm affinity estimate (log intensity, higher = more binding, comparable within an allelic series).
Take CTAACGCA: the binding signal in [8] was 9.98 upbm affinity estimate (log intensity, higher = more binding, comparable within an allelic series); in [9], 9.64 upbm affinity estimate (log intensity, higher = more binding, comparable within an allelic series).
For AGGGACCC, the binding signal in [1] was 9.58 upbm affinity estimate (log intensity, higher = more binding, comparable within an allelic series); in assay [2] it was 9.44 upbm affinity estimate (log intensity, higher = more binding, comparable within an allelic series); in [3], 9.63 upbm affinity estimate (log intensity, higher = more binding, comparable within an allelic series); in [4], 9.54 upbm affinity estimate (log intensity, higher = more binding, comparable within an allelic series).
With CATTTACG, in assay [8], the binding signal was 10.4 upbm affinity estimate (log intensity, higher = more binding, comparable within an allelic series).
Still for that read-out and setting: for TTATGCAA the value was 9.95 upbm affinity estimate (log intensity, higher = more binding, comparable within an allelic series).
In the case of GAGTCCGC, the binding signal in [10] is 8.56 upbm affinity estimate (log intensity, higher = more binding, comparable within an allelic series); in [11] it was 10.1 upbm affinity estimate (log intensity, higher = more binding, comparable within an allelic series); in assay [12] it was 9.05 upbm affinity estimate (log intensity, higher = more binding, comparable within an allelic series); in assay [13] it was 10.1 upbm affinity estimate (log intensity, higher = more binding, comparable within an allelic series); in [14], 8.39 upbm affinity estimate (log intensity, higher = more binding, comparable within an allelic series); in assay [15], 8.98 upbm affinity estimate (log intensity, higher = more binding, comparable within an allelic series).
ATCACCAT: in assay [8], the binding signal was 10.3 upbm affinity estimate (log intensity, higher = more binding, comparable within an allelic series).
The same measure, in the same setting: the same measure for GATTGAGC: 9.7 upbm affinity estimate (log intensity, higher = more binding, comparable within an allelic series).
ACCGCTTA: the binding signal in assay [8] was 10.8 upbm affinity estimate (log intensity, higher = more binding, comparable within an allelic series).
With GCCCCAGC, the binding signal in assay [1] was 9.66 upbm affinity estimate (log intensity, higher = more binding, comparable within an allelic series); in assay [2], 9.84 upbm affinity estimate (log intensity, higher = more binding, comparable within an allelic series); in [3], 9.62 upbm affinity estimate (log intensity, higher = more binding, comparable within an allelic series); in [4], 9.7 upbm affinity estimate (log intensity, higher = more binding, comparable within an allelic series).
With CAGGTCCC, the binding signal in assay [10] was 8.47 upbm affinity estimate (log intensity, higher = more binding, comparable within an allelic series); in assay [11], 10 upbm affinity estimate (log intensity, higher = more binding, comparable within an allelic series); in assay [13], 10.1 upbm affinity estimate (log intensity, higher = more binding, comparable within an allelic series); in [14], 8.4 upbm affinity estimate (log intensity, higher = more binding, comparable within an allelic series).
Consider CGACTTAA, for which the binding signal is 10.1 upbm affinity estimate (log intensity, higher = more binding, comparable within an allelic series) in assay [8] and 10.3 upbm affinity estimate (log intensity, higher = more binding, comparable within an allelic series) in assay [9].
For AAAATGCT, the binding signal in assay [8] was 9.84 upbm affinity estimate (log intensity, higher = more binding, comparable within an allelic series).
The same measure, in the same setting: the same measure for CATCATCA: 10.4 upbm affinity estimate (log intensity, higher = more binding, comparable within an allelic series).
For the sequence TCCTTCGA, the binding signal in [1] was 9.75 upbm affinity estimate (log intensity, higher = more binding, comparable within an allelic series); in assay [2], 9.66 upbm affinity estimate (log intensity, higher = more binding, comparable within an allelic series); in assay [3], 9.72 upbm affinity estimate (log intensity, higher = more binding, comparable within an allelic series); in assay [4], 9.84 upbm affinity estimate (log intensity, higher = more binding, comparable within an allelic series).
CACGTTTA: the binding signal in assay [8] is 10.1 upbm affinity estimate (log intensity, higher = more binding, comparable within an allelic series).
Same read-out and setting: the same measure for AATAACCG: 10.1 upbm affinity estimate (log intensity, higher = more binding, comparable within an allelic series).
As to AGGGGGTG, the binding signal in assay [1] was 9.33 upbm affinity estimate (log intensity, higher = more binding, comparable within an allelic series); in assay [2], 9.51 upbm affinity estimate (log intensity, higher = more binding, comparable within an allelic series); in assay [3] it was 9.39 upbm affinity estimate (log intensity, higher = more binding, comparable within an allelic series); in [4] it was 9.42 upbm affinity estimate (log intensity, higher = more binding, comparable within an allelic series).
For the sequence ACTAAGCG, the binding signal in assay [8] was 10.2 upbm affinity estimate (log intensity, higher = more binding, comparable within an allelic series).
In the case of CCCCAGGG, the binding signal in assay [1] was 9.62 upbm affinity estimate (log intensity, higher = more binding, comparable within an allelic series); in assay [2], 9.8 upbm affinity estimate (log intensity, higher = more binding, comparable within an allelic series); in assay [3], 9.59 upbm affinity estimate (log intensity, higher = more binding, comparable within an allelic series); in assay [4], 9.62 upbm affinity estimate (log intensity, higher = more binding, comparable within an allelic series).
GATGATCA: the binding signal was 9.89 upbm affinity estimate (log intensity, higher = more binding, comparable within an allelic series) in [8] and 9.51 upbm affinity estimate (log intensity, higher = more binding, comparable within an allelic series) in assay [16].
As to TATGAATA, the binding signal in assay [8] is 10.3 upbm affinity estimate (log intensity, higher = more binding, comparable within an allelic series).
The same measure, in the same setting: the same measure for CGCGTTTA: 10.2 upbm affinity estimate (log intensity, higher = more binding, comparable within an allelic series).

Values taken from paper PMC11006913.
